According to the supplement of paper PMC6522484:
± gives the standard deviation of the averaged measurements.

Tests used:
[1] = test system: DLD1; experiment: cell viability (CellTiter-Glo) relative to plate median (fraction of plate median); higher = more viable cells; conditions: 5 µM; treatment time 24 h; reporter: 7TFP
Procedure, shortened: (§1)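 For this screen, colorectal cancer cell lines carrying stable lentiviral TCF/Wnt firefly luciferase reporters, either 7TFP or TCF4/Wnt, were seeded into 384-well plates. A day's wait of 24 h preceded addition of library compounds at a final 5 µM, which stayed on the cells for 24 h. Firefly luciferase or CellTiterGlo luminescence, read on parallel plates, was normalised to the plate median per well, and the reported value is the mean of two independent replicates.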

[2] = test system: HCT116; experiment: as above; conditions: 5 µM; treatment time 24 h; reporter: TCF4/Wnt
Procedure, shortened: as §1

[3] = test system: SW480; experiment: as above; conditions: 5 µM; treatment time 24 h; reporter: 7TFP
Procedure, shortened: as §1

[4] = test system: DLD1; experiment: TCF/Wnt firefly luciferase reporter signal relative to plate median (fraction of plate median); higher = higher Wnt reporter signal; conditions: 5 µM; treatment time 24 h; reporter: 7TFP
Procedure, shortened: as §1

[5] = test system: SW480; experiment: as above; conditions: 5 µM; treatment time 24 h; reporter: 7TFP
Procedure, shortened: as §1

SMILES	cell viability [1]	cell viability [2]	cell viability [3]	TCF/Wnt firefly luciferase reporter signal [4]	TCF/Wnt firefly luciferase reporter signal [5]
CCOC(=O)[C@H](CCc1ccccc1)N[C@@H](C)C(=O)N1[C@H](C(=O)O)C[C@@H]2CCC[C@@H]21	1.11 ± 0.17	1.08 ± 0.014	1.1 ± 0.042	1.06 ± 0.035	1.06 ± 0.1
CC(C)(C)CC(C)(C)c1ccc(O)c(Cc2ccc(Cl)cc2Cl)c1	0.987 ± 0.075	1.05 ± 0.05	1.03 ± 0.014	0.86 ± 0.012	0.891 ± 0.11
C[C@H](CS)C(=O)N1CCC[C@H]1C(=O)O	1.04 ± 0.097	1.02 ± 0.1	1.09 ± 0.014	1.04 ± 0.042	1.06 ± 0.021
C[C@@](Cc1ccc(O)c(O)c1)(NN)C(=O)O	1.01 ± 0.015	0.981 ± 0.098	1.02 ± 0.067	0.8725 ± 0.005	0.95 ± 0.13
CN(C)CCCN1c2ccccc2CCc2ccccc21	1.05 ± 0.1	0.989 ± 0.1	1.015 ± 0.0071	0.881 ± 0.012	0.913 ± 0.024
CC1=C(C(=O)O)N2C(=O)[C@@H](NC(=O)[C@H](N)c3ccc(O)cc3)[C@H]2SC1	0.977 ± 0.016	0.956 ± 0.063	0.949 ± 0.086	0.907 ± 0.14	0.918 ± 0.13
COc1cc(OC)c2c(=O)c(-c3ccccc3)c(C)oc2c1OC	1.07 ± 0.15	1.05 ± 0.078	1.01 ± 0.052	1 ± 0.069	0.9545 ± 0.00071
Cn1nnnc1SCC1=C(C(=O)O)N2C(=O)[C@@H](NC(=O)[C@H](OC=O)c3ccccc3)[C@H]2SC1	1.02	0.932 ± 0.056	1.03 ± 0.044	0.9225 ± 0.00071	0.992 ± 0.04
CC(=O)O[C@@H]1C=C[C@]2(C)C(C[C@@H](OC(C)=O)[C@]3(C)C4=CC(=O)O[C@H](c5ccoc5)[C@@]4(C)CCC23)C1(C)C (stereo not given in full)	1.06 ± 0.035	1.08 ± 0.042	1.03 ± 0.014	1.09 ± 0.021	1.12 ± 0.078
COc1c2ccoc2nc2c(OC)c(OCC(O)C(C)(C)O)ccc12 (stereo not given)	1.02 ± 0.038	1 ± 0.014	1 ± 0.013	1.03 ± 0.047	1.02 ± 0.057
NS(=O)(=O)c1ccc(S(=O)(=O)Nc2cccc3c(Cl)c[nH]c23)cc1 [indisulam]	1.04 ± 0.028	0.747 ± 0.07	0.926 ± 0.0028	1.17 ± 0.014	1.1 ± 0.15
Nc1ncn([C@@H]2O[C@H](CO)[C@@H](O)[C@H]2O)c(=O)n1	0.992 ± 0.011	0.945 ± 0.035	1.07 ± 0.092	1.01 ± 0.13	1.085 ± 0.0071
c1ccc2c(c1)CCCC2C1=NCCN1 (stereo not given)	1.02 ± 0.014	1.125 ± 0.0071	1.07 ± 0.05	1.08 ± 0.19	0.985 ± 0.0014
CN[C@@H]1[C@@H](O)[C@@H](O[C@@H]2[C@@H](O)[C@H](O[C@H]3OC(CN)=CC[C@H]3N)[C@@H](N)C[C@H]2N)OC[C@]1(C)O	1.04	0.9635 ± 0.0092	1.07 ± 0.042	0.933 ± 0.17	0.97 ± 0.085
NCc1ccc(S(N)(=O)=O)cc1	0.962 ± 0.023	1 ± 0.069	0.991 ± 0.042	1.03 ± 0.17	1.12 ± 0.078
CC12CCCC(O)(C1)C1CC(C)(C)C1CC2 (stereo not drawn) [beta-CARYOPHYLLENE ALCOHOL]	0.91 ± 0.072	1.12 ± 0.14	1 ± 0.04	1.1 ± 0.028	1.04 ± 0.028
O=C(c1c[nH]c2ccccc12)C(O)CO (stereo not given) [1-(3-Indolyl)-2,3-dihydroxypropan-1-one]	0.989 ± 0.072	1.02 ± 0.06	0.966 ± 0.046	1.12 ± 0.028	1 ± 0.079

SMILES	cell viability [1]	cell viability [2]	cell viability [3]	TCF/Wnt firefly luciferase reporter signal [4]	TCF/Wnt firefly luciferase reporter signal [5]
CC[C@H](C)[C@H](N)C1=N[C@H](C(=O)N[C@@H](CC(C)C)C(=O)N[C@H](CCC(=O)O)C(=O)N[C@H](C(=O)N[C@H]2CCCCNC(=O)[C@H](CC(N)=O)NC(=O)[C@@H](CC(=O)O)NC(=O)[C@H](Cc3cnc[nH]3)NC(=O)[C@@H](Cc3ccccc3)NC(=O)[C@H]([C@@H](C)CC)NC(=O)[C@@H](CCCN)NC2=O)[C@@H](C)CC)CS1	1.05 ± 0.05	1.03 ± 0.021	0.992 ± 0.04	1.03 ± 0.042	1.03 ± 0.021
OCCN1CCN(CCCN2c3ccccc3Sc3ccc(Cl)cc32)CC1	0.891 ± 0.027	0.917 ± 0.08	0.983 ± 0.025	1.03	0.976 ± 0.13
C/C1=C\CC(C)(C)/C=C/CC2(C)OC2CC1 (stereo not given)	1.04 ± 0.035	0.96 ± 0.099	1.03 ± 0.035	1.09 ± 0.12	0.8895 ± 0.00071
CC1(C)O[C@@H]2C[C@H]3[C@@H]4C[C@H](F)C5=CC(=O)C=C[C@]5(C)[C@@]4(F)[C@@H](O)C[C@]3(C)[C@]2(C(=O)CO)O1	0.955 ± 0.11	1 ± 0.093	0.975 ± 0.05	0.974 ± 0.032	0.944 ± 0.038
COc1ccc2[nH]cc(CCNC(C)=O)c2c1	0.961 ± 0.0071	1.11 ± 0.05	0.974 ± 0.052	0.967 ± 0.046	0.983 ± 0.095
COc1cc2nc(N(C)CCCNC(=O)C3CCCO3)nc(N)c2cc1OC (stereo not given)	1.01 ± 0.12	0.973 ± 0.053	0.985 ± 0.035	0.972 ± 0.069	0.905 ± 0.053
Cc1ccc(C(=O)Nc2ccc(S(=O)(=O)O)c3cc(S(=O)(=O)O)cc(S(=O)(=O)O)c23)cc1NC(=O)c1cccc(NC(=O)Nc2cccc(C(=O)Nc3cc(C(=O)Nc4ccc(S(=O)(=O)O)c5cc(S(=O)(=O)O)cc(S(=O)(=O)O)c45)ccc3C)c2)c1	1.02 ± 0.068	0.929 ± 0.13	1.04 ± 0.035	0.936 ± 0.018	0.954 ± 0.11
CCN(CC)CC(=O)Nc1c(C)cccc1C	1.05	1.1 ± 0.021	1.02 ± 0.021	1.06 ± 0.05	1.03 ± 0.021
CCN(CC)C(=S)SSC(=S)N(CC)CC	0.764 ± 0.14	0.504 ± 0.17	0.938 ± 0.12	1.02 ± 0.41	0.842 ± 0.043
NC(=O)c1ccc[n+]([C@@H]2O[C@H](COP(=O)([O-])OP(=O)(O)OC[C@H]3O[C@@H](n4cnc5c(N)ncnc54)[C@H](O)[C@@H]3O)[C@@H](O)[C@H]2O)c1	0.955 ± 0.11	0.956 ± 0.09	0.942 ± 0.027	1.1 ± 0.057	1.24 ± 0.071
COc1cc2c(cc1OC)C(=O)C(CC1CCN(Cc3ccccc3)CC1)C2 (stereo not given)	1.05 ± 0.014	1.06 ± 0.042	1.06	1.12 ± 0.14	1.06 ± 0.05
CN[C@@H]1[C@H](O[C@H]2[C@H](O[C@H]3[C@H](O)[C@@H](O)[C@H](NC(=N)N)[C@@H](O)[C@@H]3NC(=N)N)O[C@@H](C)[C@]2(O)CO)O[C@@H](CO)[C@H](O)[C@H]1O	0.9855 ± 0.0078	1.13 ± 0.042	1.055 ± 0.0071	1.18 ± 0.071	1.11
C[C@@H]1CC[C@]2(C(=O)O[C@@H]3O[C@H](CO)[C@@H](O)[C@H](O)[C@H]3O)CC[C@]3(C)C(=CC[C@@H]4[C@@]5(C)C[C@@H](O)[C@H](O)[C@@](C)(CO)[C@@H]5CC[C@]43C)[C@@H]2[C@]1(C)O [Nigaichigoside F1]	1.17 ± 0.11	1.02 ± 0.072	1.05 ± 0.042	1.08 ± 0.028	1.06 ± 0.24
CCCCCNC(=N)N/N=C/c1c[nH]c2ccc(OC)cc12	0.877 ± 0.1	0.964 ± 0.031	1.045 ± 0.0071	1.1 ± 0.028	1.045 ± 0.0071
CCOC(=O)c1c(C)cc(O)c(C=O)c1O	0.945 ± 0.05	1.08 ± 0.014	0.9445 ± 0.005	0.865 ± 0.11	0.861 ± 0.11
C=CCc1ccc(OC(=O)c2ccccc2)c(OC)c1	1.02 ± 0.14	1.07 ± 0.05	1.02 ± 0.063	1.22 ± 0.014	1 ± 0.14
CCCOc1ccc(C(=O)OCCN(CC)CC)cc1N	0.9545 ± 0.0064	0.994 ± 0.051	0.95 ± 0.038	0.97 ± 0.057	1.095 ± 0.0071
